# D2 PAM-1 – positive allosteric modulators of human D2 dopamine receptor; 0.34% of 340,000 active; HEK293 T-REx D2, calcium flux, EC20 dopamine potentiation; P14416; potentiation, % at 10 µM;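 active = potentiation over 3 SD above the plate norm, cut at about 30% in these data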
# Target sequence (P14416 whole entry, looked up): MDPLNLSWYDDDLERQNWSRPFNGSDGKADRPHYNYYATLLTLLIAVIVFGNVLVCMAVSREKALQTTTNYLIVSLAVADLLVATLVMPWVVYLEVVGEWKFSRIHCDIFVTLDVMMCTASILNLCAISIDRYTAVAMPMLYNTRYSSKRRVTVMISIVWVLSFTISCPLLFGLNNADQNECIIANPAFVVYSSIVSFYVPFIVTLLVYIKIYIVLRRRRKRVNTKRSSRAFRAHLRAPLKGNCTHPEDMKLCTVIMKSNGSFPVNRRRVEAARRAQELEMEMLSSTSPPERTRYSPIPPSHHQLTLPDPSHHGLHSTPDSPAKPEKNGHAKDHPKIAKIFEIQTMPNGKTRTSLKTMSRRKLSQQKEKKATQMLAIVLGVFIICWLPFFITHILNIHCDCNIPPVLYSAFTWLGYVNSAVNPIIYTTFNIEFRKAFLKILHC
#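 Cells plated with tetracycline inducer and held overnight at 30 C; calcium dye loaded 30–90 min at room temperature; baseline taken, compound added and read 180 s; EC20 dopamine then added and read 180 s.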
# D2 ag-1 – agonists of human D2 dopamine receptor; P14416; HEK293 T-REx D2 cells, calcium flux agonist mode; activation, % at 2 µM; 0.53% of 340,000 active;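 active = activation over 3 SD above normal in the single-dose calcium agonist read, cut at about 30% in these data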
#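 Tetracycline-induced HEK293 T-REx cells with force-coupled D2 receptor, plated overnight at 30 C, loaded with no-wash calcium dye. After a 10 s baseline, compound was pin-added and calcium flux read kinetically for 180 s; calcium rises flagged agonists.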
# D2 ag-2 – activates the human D2 dopamine receptor. P14416. DiscoveRx PathHunter D2 beta-arrestin, luminescence, 90 min; 100% = 57 uM dopamine signal. activation, % (concentration not given with the values). 0.084% of 360,000 active; in the data active = activation above about 40%; inconclusive = between about 15% and that limit
#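 Agonist mode: compounds alone added to overnight-plated D2 PathHunter cells for 90 min at 37 C, with 57 uM final dopamine (EC100) defining full response. Beta-arrestin recruitment detected by chemiluminescent reagent, read after 1 h at ambient temperature.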
# LDHA inh – inhibitors of human lactate dehydrogenase A. purified LDHA, NADH/diaphorase-resazurin fluorescence; hits give low values. activity change, % (values are at about 110 or 230 µM). 0.15% of 480,000 active. P00338; in the data active = activity change below about -30%; inconclusive = mostly about -25% to -30%
#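 Enzyme activity of human lactate dehydrogenase 5 (2 nM; 0.06 mM NADH, 0.2 mM pyruvate, 5 min, RT) is measured via a resazurin/diaphorase fluorescence readout of residual NADH.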
# D2 PAM-2 – positive allosteric modulators of human D2 dopamine receptor; P14416; DiscoveRx D2 beta-arrestin cells, luminescence, 90 min; 100% = 57 uM dopamine signal; potentiation, % (test concentration not listed); 0.23% of 360,000 active; AID 624464; in the data active = potentiation above about 50%; inconclusive = mostly about 30% to 49%
#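 PathHunter beta-arrestin assay in DiscoveRx D2 cells. Compounds were added with an EC20 of dopamine (50 nM final) for 90 min at 37 deg C. Luminescence was read 1 h after detection reagent, with 57 uM dopamine as the EC100 control.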
# D2 antag – D2 dopamine receptor (human) antagonism. inhibition, % at 10 µM. P14416. HEK293 TREx D2 cells, calcium flux, dopamine EC80. 2% of 340,000 active; in the data active = inhibition above about 30%; inactive = below that, where a call was filed
#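 Calcium flux kinetic readout in an inducible HEK293 TREx D2 line plated overnight at 30 C. After 180 s compound exposure, an EC80 dopamine challenge follows with another 180 s kinetic read to detect antagonism.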
# Numbers stand for hits; - = inactive; ? = inconclusive; . = no result given; ! = not active in a repeat. The list is not random: actives were taken first. Their share in the collection is about 2.1%.
SMILES,D2 PAM-1,D2 ag-1,D2 ag-2,LDHA inh,D2 PAM-2,D2 antag
Cn1c(=O)[nH]c(=O)c2c1nc(N1CCCCCC1)n2CCN1CCCCCC1,-,-,-,-,-,40
CCOc1cc(/C=C/C(=O)c2ccc(C)cc2)cc(Br)c1O,.,.,.,-,.,.
COc1ccc(-c2cc3nc(NCc4ccc(C)cc4C)n(C)c(=O)c3s2)cc1OC,.,.,-,-,-,.
COc1cc(S(=O)(=O)N2CCC(C(N)=O)CC2)c(OC)cc1Cl,.,.,.,-,.,.
CSc1ccc(OC2CCN(Cc3ccccc3)CC2)cc1,-,-,-,-,-,30.6
CCN1CCN(C2CC(=O)NC2=O)CC1 (stereo not drawn),-,-,.,.,.,-
Cc1cc2c(OCC(O)CNC3CCCCC3)cccc2[nH]1 (stereo not drawn),-,-,-,-,-,60
CCn1c(SCC(=O)Nc2cc3oc4ccccc4c3cc2OC)nnc1-c1cccs1,-,36.8,-,-,-,44.8
O=C(CN1CCN(c2ccccn2)CC1)Nc1ccccc1,-,-,-,-,-,31
N/C(CN1CCCC1=O)=N\OC(=O)c1ccc(Cl)c(Cl)c1,-,-,?,-,110,-
Cc1ccc2oc(C(=O)Nc3cccnc3)cc(=O)c2c1,.,.,.,-,.,.
Cn1c(=O)c2c(nc(N/N=C/c3ccco3)n2C)n(C)c1=O,-,-,-,-,-,52
CC(C)(CN1CCN(Cc2ccccc2)CC1)NS(=O)(=O)c1ccccc1,-,-,-,-,-,40.7
Cn1c(=O)c2sccc2n2c(CCCC(=O)NCc3ccc4c(c3)OCO4)nnc12,34.6,-,-,-,-,-
Cc1cc(/C=C/C(=O)c2cccc(Cl)c2)cc(C)c1O,.,.,.,-,.,.
CNC(=O)Cn1nc(-c2ccc(C)c(S(=O)(=O)N(C)C)c2)c2ccccc2c1=O,38.0,-,-,-,-,-
Cc1cc(C)c(NC(=O)CN(C)C(=O)c2cc3cc(C)ccc3nc2C)c(C)c1,.,.,.,-,.,.
CC(C)CCNC(N)=S,.,.,.,-,.,.
COc1ccc(-n2c(C)cc(C=O)c2C)cc1Cl,-,-,-,-,-,-
O=C(NCCCN1CCN(c2cccc(Cl)c2)CC1)c1ccc(N2CCCC2=O)cc1,-,-,-,-,-,-
CCOc1cc(N2CCOCC2)c(OCC)cc1NC(=O)c1cc(C)cc(C)c1,-,-,-,-,-,-
CN1CCN(C2=Cc3ccc(Cl)cc3Sc3ccc(F)cc32)CC1,-,-,-,-,-,103.1
O=C(CSc1nnc(-c2cccs2)n1C1CC1)N1CCN(c2ccc(F)cc2)CC1,.,.,.,-,.,.
Nc1nonc1-c1nc2ccccc2n1CC(=O)N1CCN(c2ccc(F)cc2)CC1,50,-,-,-,-,-
CC1(C)CC(=O)C2=C(C1)N1C(=C(C#N)C2c2ccccc2Cl)N=C(N)c2ccccc21 (stereo not drawn),-,-,-,-,-,35.8
SMILES,D2 PAM-1,D2 ag-1,D2 ag-2,LDHA inh,D2 PAM-2,D2 antag
CC(=O)c1ccccc1NC(=O)COC(=O)c1ccc2ccccc2n1,.,.,.,-,.,.
Cc1csc(SC(C)C(=O)Nc2ccc(Cl)cn2)n1 (stereo not drawn),-,-,-,-,-,43.2
O=C(NC(=S)Nc1ccccc1N1CCOCC1)c1ccco1,-,-,-,-,-,-
CC(=O)N1c2ccc(S(=O)(=O)N3CCC(C(=O)Nc4cc(C)cc(C)c4)CC3)cc2CC1C (stereo not drawn),-,-,-,-,-,71
O=C(O)CC/C(=N\Nc1ccc(S(=O)(=O)N2CCOCC2)cc1[N+](=O)[O-])c1cccs1,-,-,-,-,-,30
COc1cc(/C=C2\SC(=N)N(c3ccc(F)cc3)C2=O)ccc1O,-,-,-,-,-,55.8
CCn1nc(C(=O)Nc2cc(S(=O)(=O)N(C)C)ccc2C)c2ccccc2c1=O,.,.,.,-,.,.
COc1ccc2nc(N=NC3=C(O)CC(C)(C)CC3=O)sc2c1,-,-,-,-,-,34
CC(C)C(=O)N1N=C(c2cc(Cl)ccc2Cl)CC1c1ccc2nccnc2c1 (stereo not drawn),.,.,.,-,.,.
Cc1ccc(Cl)cc1NC(=S)N(CCCN1CCN(C)CC1)Cc1ccco1,-,-,-,-,-,71
Cc1ccccc1C(=O)N1CCC(C(=O)N(C)CCOc2ccccc2)CC1,-,-,-,-,-,-
O=C(Nc1ccsc1C(=O)NC1CCCCC1)c1ccccc1,-,-,-,-,-,31
O=C(N/N=C/c1cc(Br)cc(Cl)c1O)c1ccc2c(c1)OCO2,.,.,-,-32,-,.
CCCN(CCC)Cc1c(C)[nH]c2ccc(Br)cc2c1=O,.,.,.,-31,.,.
O=C(OCc1nnc(-c2ccccc2)o1)c1cc(S(=O)(=O)N2CCOCC2)c(Cl)cc1Cl,-,-,-,-,-,38
CCN1CCN(CCCN(Cc2ccco2)C(=S)Nc2ccc(Cl)c(C)c2)CC1,-,-,-,-,-,-
Clc1cccc(OCCOCCN2CCNCC2)c1Cl,.,.,-,-,-,.
Cc1cnc(NC(=O)CCc2ncc(-c3ccc(F)cc3)o2)s1,.,.,.,-,.,.
N#CCCN(C(=O)Cn1nc(C(=O)O)c2ccccc2c1=O)c1ccccc1,-,-,-,-32!,-,-
CC(=N/O)/C(C)=N\NC(=O)c1ccccn1,-,-,-,-,-,-
CC(=O)N1CCC(C(=O)NCCOc2cccc(C)c2)CC1,-,-,-,-,-,34.6
COc1ccc(NC(=O)Cc2cccs2)cc1S(=O)(=O)N1CCCCC1,.,.,-,-,-,.
OCC1(CCc2ccccc2)CCCN(CCCc2ccccc2)C1 (stereo not drawn),-,-,-,-,-,76
CCOc1cc(N2CCOCC2)c(OCC)cc1NC(=O)CSc1cccc[n+]1[O-],.,.,-,-,57,.
Cc1ccc(S(=O)(=O)Nc2c(O)ccc3ccccc23)cc1,.,.,56.4,-,-,.
CC(=O)Nc1ccc(C=NNC(=O)c2ccc(NS(=O)(=O)c3cccs3)cc2)cc1,.,.,-,-32.5,-,.
O=C(Nc1cccc(Cl)c1)NC1CCN(C2CCCCC2)C1 (stereo not drawn),-,-,-,-,-,85
Cc1ccc2[nH]c(C)c(CC(=O)NC(C)c3ccncc3)c2c1 (stereo not drawn),.,.,.,-,.,.
CCc1ccc(NC(=O)CN2CCc3ccccc3C2)cc1,.,.,-,-,-,.
O=C(Cc1csc(-c2cccs2)n1)NCc1ccc(F)cc1,.,.,.,-,.,.

# Source: PubChem (National Center for Advancing Translational Sciences (NCATS))
